# Measured values: PubChem BioAssay
# For some of these results: Results with a measured potency or affinity are listed apart. The source made the active and inactive calls.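 The calls were made as follows, unless noted: active = fluorescence ratio normalized to control raised more than 50% in primary screen plus both repeat runs; inactive = the rest.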
# Assays:
# [1] = system: TRPC4 beta (transient receptor potential cation channel C4), mouse; assay: TRPC4 cation channel opening, retest – cell-based, Fluo4 calcium, HEK293 TRPC4beta/mu-opioid, duplicates, 10 µM, confirmation (AID 2426); settings: Fluo4 calcium fluorescence, at 10 µM; stronger effect = higher value
# [2] = system: transient receptor potential cation channel C4 beta (TRPC4), mouse; assay: TRPC4 cation channel opening, second retest – cell-based, second round, Fluo4, HEK293 TRPC4beta/mu-opioid, 1 µM, confirmation (AID 2461;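 active = primary screen active and over 50% activation in each of two duplicate runs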); settings: Fluo4 calcium fluorescence, at 1 µM; stronger effect = higher value
# [3] = system: TRPC4 (transient receptor potential cation channel C4 beta), mouse; assay: potentiation of DAMGO EC20 TRPC4 response – cell-based, second round, Fluo-4, HEK293 TRPC4beta/mu-opioid, 1 µM, confirmation (AID 2554;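 active = primary screen hit whose fluorescence ratio, in both repeats, exceeds the weak agonist control mean by 3 SD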); settings: DAMGO EC20, Fluo-4 calcium flux, at 1 µM; stronger effect = higher value
# [4] = system: TRPC4 beta (transient receptor potential cation channel C4), mouse; assay: potentiation of DAMGO EC20 TRPC4 response – cell-based, Fluo-4, HEK293 TRPC4beta/mu-opioid, confirmation (AID 2555;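 active = primary screen hit whose calcium fluorescence ratio, in both repeats, exceeds the weak agonist control mean by 3 SD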); settings: DAMGO EC20, Fluo-4 calcium flux, at 10 µM; stronger effect = higher value
# [5] = target: Short transient receptor potential channel 4 (Mus musculus) (UniProt Q9QUQ5); assay: blockers of DAMGO-evoked TRPC4 calcium flux – cell-based, Fluo4, HEK293 TRPC4beta/mu-opioid, confirmation (AID 2636;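 active = calcium signal cut by more than 3 SD below the full-agonist control yet still positive, in both repeats and the earlier primary screen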); settings: at 10 µM; stronger effect = higher value
# [6] = target: Short transient receptor potential channel 4 (Mus musculus) (UniProt Q9QUQ5); assay: blockers of DAMGO-evoked TRPC4 calcium flux – cell-based, second round, Fluo4, HEK293 TRPC4beta/mu-opioid, 1 µM, confirmation (AID 2637;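 active = calcium signal ratio cut to more than 3 SD under the fully stimulated control mean yet still positive, in both repeats and the primary screen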); settings: at 1 µM; stronger effect = higher value
# [7] = target: Short transient receptor potential channel 4 (Mus musculus) (UniProt Q9QUQ5); assay: calcium entry via TRPC4 opening agents – cell-based, HEK293 TRPC4/mu-opioid, Fluo-4 calcium, dose response (AID 434937;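 active = primary screen activator hit with a dose response curve and TRPC4 channel activation at any tested dose; inactive = no activation, no dose response, or not a primary hit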)
# [8] = target: Short transient receptor potential channel 4 (Mus musculus) (UniProt Q9QUQ5); assay: potentiation of DAMGO-evoked TRPC4 calcium signal – cell-based, HEK293 TRPC4/mu-opioid, Fluo-4 calcium, EC20 DAMGO, dose response (AID 434941;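 active = earlier screen potentiator hit that boosts the TRPC4 ion channel at some dose, with a dose response; inactive = no potentiation, no dose response, or not a prior hit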;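 also: calcium entry triggered by an EC20 dose of DAMGO at the co-expressed mu-opioid receptor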)
# [9] = target: Short transient receptor potential channel 4 (Mus musculus) (UniProt Q9QUQ5); assay: block of DAMGO-driven TRPC4 calcium entry – cell-based, HEK293 TRPC4/mu-opioid, Fluo-4 calcium, dose response (AID 434942;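 active = primary screen inhibitor hit that blocks the TRPC4 channel at some tested dose, yielding a dose curve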)
# [10] = target: Short transient receptor potential channel 6 (Mus musculus) (UniProt Q61143); assay: TRPC6 blockade by TRPC4 inhibitor hits – cell-based, HEK293, membrane potential dye, duplicate, selectivity assay for TRPC4 inhibitor project, confirmation (AID 434948;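 active = active in primary screen and both duplicates, each dropping signal beyond three positive-control SD with fluorescence still positive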); settings: HEK293 TRPC6, membrane potential dye fluorescence, at 10 µM, stimulated with maximal-effect acetylcholine; stronger effect = higher value
# [11] = target: Short transient receptor potential channel 6 (Mus musculus) (UniProt Q61143); assay: TRPC6 opening by TRPC4 activator hits – cell-based, HEK293, membrane potential dye, duplicate, selectivity assay for TRPC4 activator project, confirmation (AID 434950;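 active = membrane potential signal rise above negative control mean plus 3 SD in both duplicates, also active in the earlier TRPC4 screen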); settings: HEK293 TRPC6, membrane potential fluorescence, at 10 µM; activation: stronger effect = higher value; outcome: activation
# [12] = target: Short transient receptor potential channel 6 (Mus musculus) (UniProt Q61143); assay: positive modulators of mouse TRPC6 channel – HEK293 cells, membrane potential dye, duplicate, selectivity assay for TRPC4 potentiator project, confirmation (AID 434952;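 active = compound raising the membrane signal above positive-control mean plus 3 SD in both repeats, and a primary screen hit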); settings: HEK293 TRPC6, membrane potential dye fluorescence, at 10 µM, maximal acetylcholine added after compound; stronger effect = higher value
# [13] = target: Short transient receptor potential channel 4 (Mus musculus) (UniProt Q9QUQ5); assay: calcium flux activators in TRPC4/5HT1a cells, counter-screen for TRPC4 activator project, cell-based, second counter screen, HEK293 TRPC4/5HT1a, Fluo-4 (AID 434977;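 active = calcium signal rise above buffer-control mean plus 5 SD in both duplicates, and also a hit in the primary screen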); settings: Fluo-4 calcium flux, at 10 µM; stronger effect = higher value
# [14] = serotonin-gated TRPC4 signal block – cell-based, second counter screen, HEK293 TRPC4/5HT1a, Fluo-4, counter-screen for TRPC4 inhibitor project, confirmation (AID 434978;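 active = primary screen active whose calcium signal fell more than 3 SD beyond the full-serotonin control mean in both duplicate plates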;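 as to outcome: serotonin given first at submaximal then at maximal dose after compound preincubation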); settings: Fluo-4 calcium flux, at 10 µM, serotonin added to trigger calcium flux; stronger effect = higher value
# [15] = system: TRPC4 (mouse), co-expressed with 5HT1a in HEK293; assay: enhancement of serotonin-evoked TRPC4 response – cell-based, second counter screen, HEK293 TRPC4/5HT1a, Fluo-4, counter-screen for TRPC4 potentiator project, confirmation (AID 434979;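 active = signal rise over 3 SD above mean of control wells given weak agonist, in both repeats and first screen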); settings: Fluo-4 calcium flux, at 10 µM, serotonin added at its EC20 dose; stronger effect = higher value
# [16] = nonspecific calcium rise without TRPC4 – cell-based, HEK293 mu-opioid receptor line, counter-screen for TRPC4 activator project, confirmation (AID 449723;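 active = hit in primary screen, with calcium signal over 5 SD above buffer well mean in both duplicates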;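 also: counter screen cells carry the mu-opioid receptor alone and lack TRPC4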); settings: HEK293 mu-opioid cells, Fluo-4 calcium fluorescence, at 10 µM; stronger effect = higher value
# [17] = nonspecific potentiation of DAMGO calcium response – cell-based, HEK293 mu-opioid receptor line, counter-screen for TRPC4 allosteric potentiator project, confirmation (AID 449724;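 active = calcium signal rise more than 3 SD above the low-dose agonist control mean, in both duplicate plates and the primary screen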); settings: HEK293 mu-opioid receptor cells, Fluo-4 calcium flux, at 10 µM, compound added before EC20 DAMGO stimulus; stronger effect = higher value
# Sequence of Short transient receptor potential channel 4 (Mus musculus) (Q9QUQ5 whole entry, looked up): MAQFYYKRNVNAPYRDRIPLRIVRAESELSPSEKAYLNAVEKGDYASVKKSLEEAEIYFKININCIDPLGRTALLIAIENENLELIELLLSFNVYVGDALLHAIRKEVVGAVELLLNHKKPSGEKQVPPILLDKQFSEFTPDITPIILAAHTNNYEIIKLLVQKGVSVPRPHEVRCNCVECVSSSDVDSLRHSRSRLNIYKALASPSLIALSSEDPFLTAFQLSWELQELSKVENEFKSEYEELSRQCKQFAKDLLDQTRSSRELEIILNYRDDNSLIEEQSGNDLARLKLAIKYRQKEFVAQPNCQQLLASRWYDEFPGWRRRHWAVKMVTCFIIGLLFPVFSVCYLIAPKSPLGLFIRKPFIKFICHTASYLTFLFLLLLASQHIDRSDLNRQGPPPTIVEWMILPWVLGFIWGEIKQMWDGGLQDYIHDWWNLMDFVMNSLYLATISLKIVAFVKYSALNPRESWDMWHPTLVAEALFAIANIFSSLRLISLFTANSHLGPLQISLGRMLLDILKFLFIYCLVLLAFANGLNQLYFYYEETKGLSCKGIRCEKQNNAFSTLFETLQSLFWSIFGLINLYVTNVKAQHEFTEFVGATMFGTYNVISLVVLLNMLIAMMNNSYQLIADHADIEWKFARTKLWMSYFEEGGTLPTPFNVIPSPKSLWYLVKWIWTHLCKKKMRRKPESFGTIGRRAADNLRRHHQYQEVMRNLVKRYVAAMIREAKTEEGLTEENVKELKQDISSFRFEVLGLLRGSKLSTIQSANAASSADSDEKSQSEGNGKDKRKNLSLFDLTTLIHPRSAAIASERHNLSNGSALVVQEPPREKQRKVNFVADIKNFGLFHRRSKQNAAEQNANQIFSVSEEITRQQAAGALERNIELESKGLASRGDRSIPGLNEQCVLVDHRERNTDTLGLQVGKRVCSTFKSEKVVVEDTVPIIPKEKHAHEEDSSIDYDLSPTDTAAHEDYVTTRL
# Sequence of Short transient receptor potential channel 6 (Mus musculus) (Q61143 whole entry, looked up): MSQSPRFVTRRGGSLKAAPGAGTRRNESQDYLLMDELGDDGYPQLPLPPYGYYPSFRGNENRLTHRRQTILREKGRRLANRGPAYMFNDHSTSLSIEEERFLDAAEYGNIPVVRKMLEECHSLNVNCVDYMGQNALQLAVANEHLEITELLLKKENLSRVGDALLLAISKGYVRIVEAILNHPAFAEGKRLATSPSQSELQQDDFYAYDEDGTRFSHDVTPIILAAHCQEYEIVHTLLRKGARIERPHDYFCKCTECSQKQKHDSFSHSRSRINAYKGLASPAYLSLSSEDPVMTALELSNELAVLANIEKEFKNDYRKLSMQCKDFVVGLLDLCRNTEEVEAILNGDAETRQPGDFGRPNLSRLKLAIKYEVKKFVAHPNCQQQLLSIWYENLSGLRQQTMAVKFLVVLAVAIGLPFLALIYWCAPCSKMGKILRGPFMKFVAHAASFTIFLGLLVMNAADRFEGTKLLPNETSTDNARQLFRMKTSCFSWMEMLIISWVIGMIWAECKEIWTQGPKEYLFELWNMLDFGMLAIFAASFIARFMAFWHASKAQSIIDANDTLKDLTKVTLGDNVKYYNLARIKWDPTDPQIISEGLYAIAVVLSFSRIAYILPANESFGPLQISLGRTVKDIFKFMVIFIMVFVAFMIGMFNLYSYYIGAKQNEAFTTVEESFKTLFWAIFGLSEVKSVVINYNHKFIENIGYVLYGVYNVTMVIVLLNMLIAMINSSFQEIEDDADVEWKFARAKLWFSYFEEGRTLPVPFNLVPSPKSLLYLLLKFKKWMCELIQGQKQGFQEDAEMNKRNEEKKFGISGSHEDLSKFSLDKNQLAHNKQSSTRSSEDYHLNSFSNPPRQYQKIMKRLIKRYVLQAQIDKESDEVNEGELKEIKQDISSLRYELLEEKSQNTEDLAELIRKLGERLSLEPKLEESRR
compound,measurement,setting,value
CCOc1ccc2nc(NCCNC(=O)C3CC3)c(C)cc2c1,outcome,[1],inactive
same,outcome,[2],inactive
same,outcome,[3],inactive
same,outcome,[4],inactive
same,outcome,[5],inactive
same,outcome,[6],inactive
same,outcome,[7],inactive
same,outcome,[8],inactive
same,outcome,[9],inactive
same,outcome,[10],inactive
same,outcome,[11],inactive
same,outcome,[12],inactive
same,outcome,[13],inactive
same,outcome,[14],inactive
same,outcome,[15],inactive
same,outcome,[16],inactive
same,outcome,[17],inactive
CC(=O)N1N=C(c2ccc(Br)cc2)OC1(C)CC(=O)Nc1ccccc1 (stereo unspecified),outcome,[1],inactive
same,outcome,[2],inactive
same,outcome,[3],inactive
same,outcome,[4],inactive
same,outcome,[5],inactive
same,outcome,[6],inactive
same,outcome,[7],inactive
same,outcome,[8],inactive
same,outcome,[9],inactive
same,outcome,[10],inactive
same,outcome,[11],inactive
same,outcome,[12],inactive
same,outcome,[13],inactive
same,outcome,[14],inactive
same,potentiation,[15],13.4% (active)
same,outcome,[16],inactive
same,outcome,[17],inactive
CCn1c(C2CC(=O)N(Cc3ccccc3)C2)nc2ccccc21 (stereo unspecified),outcome,[1],inactive
same,outcome,[2],inactive
same,outcome,[3],inactive
same,potentiation,[4],11% (active)
same,outcome,[5],inactive
same,outcome,[6],inactive
same,outcome,[7],inactive
same,outcome,[8],inactive
same,outcome,[9],inactive
same,outcome,[10],inactive
same,outcome,[11],inactive
same,outcome,[12],inactive
same,outcome,[13],inactive
same,outcome,[14],inactive
same,potentiation,[15],23.9% (active)
same,outcome,[16],inactive
same,outcome,[17],inactive
Cc1cccc(NC(=O)c2cc([N+](=O)[O-])ccc2N2CCN(C)CC2)c1,outcome,[1],inactive
same,outcome,[2],inactive
same,outcome,[3],inactive
same,outcome,[4],inactive
same,outcome,[5],inactive
same,outcome,[6],inactive
same,outcome,[7],inactive
same,outcome,[8],inactive
same,outcome,[9],inactive
same,outcome,[10],inactive
same,outcome,[11],inactive
same,outcome,[12],inactive
same,outcome,[13],inactive
same,outcome,[14],inactive
same,potentiation,[15],18.8% (active)
same,outcome,[16],inactive
same,outcome,[17],inactive
Cc1ccc(C)c(N2CCN(CCCNC(=O)CCn3c(=O)c4cccn4c4cccnc43)CC2)c1,outcome,[1],inactive
same,outcome,[2],inactive
same,outcome,[3],inactive
same,outcome,[4],inactive
same,outcome,[5],inactive
same,outcome,[6],inactive
same,outcome,[7],inactive
same,outcome,[8],inactive
same,outcome,[9],inactive
same,outcome,[10],inactive
same,outcome,[11],inactive
same,outcome,[12],inactive
same,outcome,[13],inactive
same,outcome,[14],inactive
same,outcome,[15],inactive
same,outcome,[16],inactive
same,outcome,[17],inactive
C/C(N)=C(/C#N)C(=O)COC(=O)C1CCC(C(C)(C)C)CC1 (stereo unspecified),outcome,[1],inactive
same,outcome,[2],inactive
same,outcome,[3],inactive
same,outcome,[4],inactive
same,outcome,[5],inactive
same,outcome,[6],inactive
same,outcome,[7],inactive
same,outcome,[8],inactive
same,outcome,[9],inactive
same,outcome,[10],inactive
same,outcome,[11],inactive
same,outcome,[12],inactive
same,outcome,[13],inactive
same,outcome,[14],inactive
same,outcome,[15],inactive
same,outcome,[16],inactive
same,outcome,[17],inactive
O=C(CCN1CCN(Cc2ccccc2)CC1)Nc1cccc(Br)c1,outcome,[1],inactive
same,outcome,[2],inactive
same,potentiation,[3],21% (active)
same,outcome,[4],inactive
same,outcome,[5],inactive
same,outcome,[6],inactive
same,outcome,[7],inactive
same,outcome,[8],inactive
same,outcome,[9],inactive
same,outcome,[10],inactive
same,outcome,[11],inactive
same,outcome,[12],inactive
same,outcome,[13],inactive
same,outcome,[14],inactive
same,outcome,[15],inactive
same,outcome,[16],inactive
same,outcome,[17],inactive
Cc1cc(NC(=O)CSCC(=O)Nc2ccc(Cl)c(C(F)(F)F)c2)no1,outcome,[1],inactive
same,outcome,[2],inactive
same,outcome,[3],inactive
same,outcome,[4],inactive
same,inhibition,[5],71% (active)
same,outcome,[6],inactive
same,outcome,[7],inactive
same,outcome,[8],inactive
same,outcome,[9],inactive
same,outcome,[10],inactive
same,outcome,[11],inactive
same,outcome,[12],inactive
same,outcome,[13],inactive
same,inhibition,[14],35.2% (active)
same,outcome,[15],inactive
same,outcome,[16],inactive
same,outcome,[17],inactive
